Experimental data: PubChem BioAssay (NCATS)
Inconclusive results are not listed. Activity calls are given as the source filed them. The call rests on the fitted dose curve; in most records, active means well fitted inhibition curve with a large enough effect; inconclusive means small, poorly fitted or top-dose-only effect; inactive means flat fitted curve, though single readings scatter.

Target: Calcium and integrin-binding protein 1 (Homo sapiens) (UniProt Q99828)
Test: Primary qHTS for Identification of Calcium Integrin Binding Protein 1 (CIB1) Competitor (AID 1508620);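 further: GST tagged CIB1 binding a fluorescein labelled alphaIIb integrin peptide tracer; top concentration of the series differs between compounds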
Details: CIB1-GST / FITC-alphaIIb peptide fluorescence polarization; series mostly up to 57.7 µM; activity change, negative = inhibition: at the top concentration
Summary of the method: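 Fluorescence polarization competition: CIB1-GST (1 uM final) preincubated with compound 15 min at room temperature, then FITC-labeled alphaIIb peptide (100 nM final) added for another 15 min. Polarization read at Ex 480/Em 540.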
On the % scale 0 is the no-effect control and ±100 the full control effect.

Sequence of Calcium and integrin-binding protein 1 (Homo sapiens) (Q99828 whole entry, looked up): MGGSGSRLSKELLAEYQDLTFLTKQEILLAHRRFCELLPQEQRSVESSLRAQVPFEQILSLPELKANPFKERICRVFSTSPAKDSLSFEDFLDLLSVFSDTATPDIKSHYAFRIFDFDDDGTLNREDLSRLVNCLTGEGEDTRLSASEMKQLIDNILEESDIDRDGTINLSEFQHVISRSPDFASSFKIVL

Row | Structure (SMILES) | activity change, negative = inhibition
1 | C[C@H](NCc1ccc(OCc2ccccc2F)cc1)C(N)=O | -4.88% [at 114 µM] (inactive)
2 | COc1cc(C(O)C(CO)Oc2ccc(CCCO[C@@H]3O[C@@H](C)[C@H](O)[C@@H](O)[C@H]3O)cc2OC)ccc1O (some centres undefined) | -3.14% (inactive)
3 | COC(=O)[C@H](CC1C=NC=N1)NCC12CC3CC(CC(C3)C1)C2 (some centres undefined) | -0.602% [at 114 µM] (inactive)
4 | CC1(C)CC[C@]2(C(=O)O)CC[C@]3(C)C(=CCC4[C@@]5(C)C[C@H](O)[C@H](O[C@@H]6OC[C@H](O)[C@H](O)[C@H]6O)[C@@](C)(CO)C5CC[C@]43C)[C@@H]2C1 (some centres undefined) | 5.54% [at 30.2 µM] (inactive)
5 | CC(C)=CCC[C@](C)(O[C@@H]1O[C@H](CO[C@@H]2OC[C@@H](O)[C@H](O)[C@H]2O)[C@@H](O)[C@H](O)[C@H]1O)[C@H]1CC[C@]2(C)[C@@H]1[C@H](O)C[C@@H]1[C@@]3(C)CC[C@H](O[C@@H]4O[C@H](CO)[C@@H](O)[C@H](O)[C@H]4O[C@@H]4O[C@H](CO)[C@@H](O)[C@H](O)[C@H]4O)C(C)(C)[C@@H]3CC[C@]12C | -1.61% (inactive)
6 | CC1=CC(=O)C2C(C)(C)CC(O)CC2(C)C1CO (centres undefined) | -2.27% [at 114 µM] (inactive)
7 | CC[C@H](/C=C/[C@@H](C)[C@H]1CC[C@H]2[C@@H]3CC=C4C[C@@H](O)CC[C@]4(C)[C@H]3CC[C@]12C)C(C)C | 1.65% [at 12.4 µM] (inactive)
8 | COC(=O)C1=CO[C@@H](O[C@@H]2O[C@H](CO)[C@@H](O)[C@H](O)[C@H]2O)[C@@H]2[C@@](C)(O)[C@@H](O)C[C@]12O | 4.61% (inactive)
9 | COc1cc(C2OCC3C(c4ccc(OC5OC(CO)C(O)C(O)C5O)c(OC)c4)OCC23)ccc1O (centres undefined) | -7.36% (inactive)
